The panel holds about 83,000 compounds, 20% with a hit somewhere; the sample as a whole holds those more often.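 Treatment: one concentration, 48 hours, 96-well format. Scoring: percent growth, with anything below 10 considered active.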 The source made the active and inactive calls.
Columns and labels:
Assay in all cases: NCI-60 one-dose screen, 48 h (100 = growth as untreated, 0 = no growth, -100 = all killed)
HCT-15 colon = details: 10 µM unless noted
HT29 colon = details: 10 µM unless noted
SNB-75 CNS = details: 10 µM unless noted
SNB-19 CNS = details: 10 µM unless noted
U251 CNS = details: 10 µM unless noted
PC-3 prostate = details: 10 µM unless noted
SK-MEL-5 melanoma = details: 10 µM unless noted
UACC-62 melanoma = details: 10 µM unless noted
LOX IMVI melanoma = details: 10 µM
SK-MEL-28 melanoma = details: 10 µM unless noted
SK-MEL-2 melanoma = details: 10 µM unless noted
EKVX NSCLC = details: 10 µM unless noted
SN12C renal = details: 10 µM unless noted
UO-31 renal = details: 10 µM unless noted
TK-10 renal = details: 10 µM unless noted
ACHN renal = details: 10 µM unless noted
CAKI-1 renal = details: 10 µM unless noted
A498 renal = details: 10 µM unless noted
CCRF-CEM leukemia = details: 10 µM unless noted
MOLT-4 leukemia = details: 10 µM unless noted

Measured: growth

COc1ccc2c(ccc[n+]2C)c1
inactive: HCT-15 colon 93.5% | HT29 colon 93% | SNB-75 CNS 78.3% | SNB-19 CNS 101% | U251 CNS 96.7% | PC-3 prostate 119% | SK-MEL-5 melanoma 103% | UACC-62 melanoma 95.5% | LOX IMVI melanoma 105% | SK-MEL-28 melanoma 111% | SK-MEL-2 melanoma 103% | EKVX NSCLC 84.7% | SN12C renal 104% | UO-31 renal 86.5% | TK-10 renal 102% | ACHN renal 98.5% | CAKI-1 renal 96.4% | A498 renal 107% | CCRF-CEM leukemia 98.3%

Nc1nc2nnc(-c3ccccc3)c(-c3ccccc3)n2n1
active: SK-MEL-2 melanoma -2.91%
inactive: HCT-15 colon 94.7% | HT29 colon 97.4% | SNB-75 CNS 91.4% | SNB-19 CNS 80% | U251 CNS 111% | PC-3 prostate 86.5% | SK-MEL-5 melanoma 86.5% | UACC-62 melanoma 87.8% | LOX IMVI melanoma 87.6% | SK-MEL-28 melanoma 86.3% | EKVX NSCLC 92.8% | SN12C renal 94.7% | UO-31 renal 106% | TK-10 renal 121% | ACHN renal 98.1% | CAKI-1 renal 96.2% | A498 renal 87.4% | CCRF-CEM leukemia 102% | MOLT-4 leukemia 103%

CCN1CCCC(N2c3ccccc3Sc3ccccc32)C1 (configuration not stated)
inactive: HCT-15 colon 102% | HT29 colon 89.3% | SNB-75 CNS 92.8% | SNB-19 CNS 110% | U251 CNS 94.6% | PC-3 prostate 97.4% | SK-MEL-5 melanoma 97% | UACC-62 melanoma 104% | LOX IMVI melanoma 91.2% | SK-MEL-28 melanoma 105% | SK-MEL-2 melanoma 97.4% | EKVX NSCLC 116% | SN12C renal 101% | UO-31 renal 79.1% | TK-10 renal 78.8% | ACHN renal 98.5% | CAKI-1 renal 101% | A498 renal 100%

Clc1ncnc2nc[nH]c12
inactive: HCT-15 colon 96.4% | HT29 colon 107% | SNB-75 CNS 82.9% | SNB-19 CNS 96.4% | U251 CNS 103% | PC-3 prostate 96.4% | SK-MEL-5 melanoma 98.9% | UACC-62 melanoma 91.1% | LOX IMVI melanoma 95.1% | SK-MEL-28 melanoma 99.8% | SK-MEL-2 melanoma 118% | EKVX NSCLC 101% | SN12C renal 93.4% | UO-31 renal 77.2% | TK-10 renal 107% | ACHN renal 96.2% | CAKI-1 renal 108% | A498 renal 101% | CCRF-CEM leukemia 103% | MOLT-4 leukemia 100%

c1ccc(Nc2ccccn2)nc1
inactive: HCT-15 colon 95.7% | HT29 colon 100% | SNB-75 CNS 82.3% | SNB-19 CNS 97.5% | U251 CNS 91.8% | PC-3 prostate 95.9% | SK-MEL-5 melanoma 103% | UACC-62 melanoma 94.1% | LOX IMVI melanoma 95.7% | SK-MEL-28 melanoma 118% | SK-MEL-2 melanoma 95% | EKVX NSCLC 91.8% | SN12C renal 96.8% | UO-31 renal 96.7% | TK-10 renal 99.4% | ACHN renal 96% | CAKI-1 renal 95% | A498 renal 112% | CCRF-CEM leukemia 90.9% | MOLT-4 leukemia 91.7%

O=C(NC(=S)N1CC=CCC1)c1ccccc1
inactive: HCT-15 colon 102% | HT29 colon 100% | SNB-75 CNS 111% | SNB-19 CNS 105% | U251 CNS 104% | PC-3 prostate 98.5% | SK-MEL-5 melanoma 104% | UACC-62 melanoma 107% | LOX IMVI melanoma 107% | SK-MEL-28 melanoma 115% | SK-MEL-2 melanoma 84.4% | EKVX NSCLC 111% | SN12C renal 88.4% | UO-31 renal 87% | TK-10 renal 94.5% | ACHN renal 94.3% | CAKI-1 renal 105% | A498 renal 93.1% | CCRF-CEM leukemia 121% | MOLT-4 leukemia 94.2%

CC(=O)N(C)N=Nc1ccc(C)cc1
inactive: HCT-15 colon 107% | HT29 colon 116% | SNB-75 CNS 93.2% | SNB-19 CNS 101% | U251 CNS 106% | PC-3 prostate 97.7% | SK-MEL-5 melanoma 103% | UACC-62 melanoma 101% | LOX IMVI melanoma 98.1% | SK-MEL-28 melanoma 116% | SK-MEL-2 melanoma 101% | EKVX NSCLC 101% | SN12C renal 100% | UO-31 renal 81.6% | TK-10 renal 92.7% | ACHN renal 108% | CAKI-1 renal 98.6% | A498 renal 100% | CCRF-CEM leukemia 95.6% | MOLT-4 leukemia 112%

NNC(=O)CCCCl
inactive: HCT-15 colon 104% | HT29 colon 112% | SNB-75 CNS 95% | SNB-19 CNS 121% | U251 CNS 98.3% | PC-3 prostate 104% | SK-MEL-5 melanoma 102% | UACC-62 melanoma 103% | LOX IMVI melanoma 91.3% | SK-MEL-28 melanoma 110% | SK-MEL-2 melanoma 105% | EKVX NSCLC 98.6% | SN12C renal 102% | UO-31 renal 90.5% | TK-10 renal 111% | ACHN renal 114% | CAKI-1 renal 107% | A498 renal 117% | CCRF-CEM leukemia 112% | MOLT-4 leukemia 120%

O=C(OCc1ccccc1)n1nnc2ccccc21
inactive: HCT-15 colon 104% | HT29 colon 106% | SNB-75 CNS 90.2% | SNB-19 CNS 112% | U251 CNS 99.2% | PC-3 prostate 104% | SK-MEL-5 melanoma 105% | UACC-62 melanoma 94.4% | LOX IMVI melanoma 99.6% | SK-MEL-28 melanoma 101% | SK-MEL-2 melanoma 108% | EKVX NSCLC 98.2% | SN12C renal 97% | UO-31 renal 94.9% | TK-10 renal 107% | ACHN renal 108% | CAKI-1 renal 93.1% | A498 renal 124% | CCRF-CEM leukemia 111% | MOLT-4 leukemia 116%

c1ccc(Oc2c3ccccc3nc3ccccc23)cc1
active: HT29 colon 2.51% | CAKI-1 renal -20.4%
inactive: HCT-15 colon 14.6% | SNB-75 CNS 41.5% | SNB-19 CNS 91.9% | U251 CNS 11.7% | PC-3 prostate 20.1% | SK-MEL-5 melanoma 13.6% | UACC-62 melanoma 45.7% | LOX IMVI melanoma 31.3% | SK-MEL-28 melanoma 61.2% | SK-MEL-2 melanoma 39.9% | EKVX NSCLC 62.1% | SN12C renal 24.3% | UO-31 renal 43.8% | TK-10 renal 57.6% | ACHN renal 31.9% | A498 renal 33% | CCRF-CEM leukemia 14.2% | MOLT-4 leukemia 14.5%

C=CCNC(=S)N/C=C(/C(=O)c1ccccc1)c1ccccc1
inactive: HCT-15 colon 108% | HT29 colon 120% | SNB-75 CNS 88.5% | SNB-19 CNS 106% | U251 CNS 96.7% | PC-3 prostate 99.9% | SK-MEL-5 melanoma 102% | UACC-62 melanoma 98.8% | LOX IMVI melanoma 98.1% | SK-MEL-28 melanoma 104% | SK-MEL-2 melanoma 120% | EKVX NSCLC 106% | SN12C renal 93.6% | UO-31 renal 95.3% | TK-10 renal 107% | ACHN renal 97.7% | CAKI-1 renal 101% | A498 renal 98% | CCRF-CEM leukemia 101% | MOLT-4 leukemia 99.2%

C/C(O)=C(/C=N/C(=S)Nc1ccccc1)C(=O)Nc1ccccc1C
inactive: HCT-15 colon 96.7% | HT29 colon 105% | SNB-75 CNS 92.4% | SNB-19 CNS 93.9% | U251 CNS 95.4% | PC-3 prostate 86.5% | SK-MEL-5 melanoma 93.9% | UACC-62 melanoma 79.4% | LOX IMVI melanoma 94.4% | SK-MEL-28 melanoma 110% | SK-MEL-2 melanoma 114% | EKVX NSCLC 96.6% | SN12C renal 94.8% | UO-31 renal 89.7% | TK-10 renal 110% | ACHN renal 103% | CAKI-1 renal 101% | A498 renal 86.1% | CCRF-CEM leukemia 90.9% | MOLT-4 leukemia 96.9%

CCCCCCCCCCCCCCCCOc1ccccc1NC(=O)CC(C)=O
inactive: HCT-15 colon 113% | HT29 colon 97.9% | SNB-75 CNS 93.2% | SNB-19 CNS 104% | U251 CNS 99.3% | PC-3 prostate 75.4% | SK-MEL-5 melanoma 96.2% | UACC-62 melanoma 78.7% | LOX IMVI melanoma 107% | SK-MEL-28 melanoma 103% | SK-MEL-2 melanoma 92.1% | EKVX NSCLC 89.7% | SN12C renal 63.9% | UO-31 renal 25.8% | TK-10 renal 114% | ACHN renal 98.6% | CAKI-1 renal 92.5% | A498 renal 93.5% | CCRF-CEM leukemia 57.1% | MOLT-4 leukemia 84.8%

CCOC(=N)CC(=O)Nc1cccc(C)c1Cl
inactive: HCT-15 colon 100% | HT29 colon 116% | SNB-75 CNS 86% | SNB-19 CNS 109% | U251 CNS 103% | PC-3 prostate 93.6% | SK-MEL-5 melanoma 94.9% | UACC-62 melanoma 93.9% | LOX IMVI melanoma 93% | SK-MEL-28 melanoma 105% | SK-MEL-2 melanoma 118% | EKVX NSCLC 109% | SN12C renal 98.6% | UO-31 renal 70.5% | TK-10 renal 113% | ACHN renal 105% | CAKI-1 renal 93.7% | A498 renal 120% | CCRF-CEM leukemia 109% | MOLT-4 leukemia 108%

CCOC(=O)C1(N)CCCCC1
inactive: HCT-15 colon 112% | HT29 colon 104% | SNB-75 CNS 91.8% | SNB-19 CNS 96.5% | U251 CNS 99.1% | PC-3 prostate 96.6% | SK-MEL-5 melanoma 106% | UACC-62 melanoma 105% | LOX IMVI melanoma 102% | SK-MEL-28 melanoma 165% | SK-MEL-2 melanoma 106% | EKVX NSCLC 97.5% | SN12C renal 93.1% | UO-31 renal 79.6% | TK-10 renal 96.3% | ACHN renal 104% | CAKI-1 renal 88.2% | A498 renal 173% | CCRF-CEM leukemia 98.1% | MOLT-4 leukemia 107%
